# Bioassay records: PubChem BioAssay, The Scripps Research Institute Molecular Screening Center
# An excerpt weighted towards active compounds, which were near 3.5% of everything screened.
# FBW7 activator – activators of human E3 ligase FBW7 | Q969H0 | AlphaScreen FBW7–phospho-cyclin E peptide binding, activator screen | normalized activity (activation), % at 26.1 µM | 650,000 compounds, 0.13% hits | AID 1259310; in the data active = normalized activity above about 1.9%;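 note: purified mutant Fbw7 with reduced substrate affinity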
# GPR151 ag – human GPR151 activation; 650,000 compounds, 1% hits; activation, % at 11.2 µM; Q8TDV0; PathHunter beta-arrestin GPR151 cells, luminescence; in the data active = activation above about 4.9%;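 note: 0% = median of compound wells and 100% = cells with positive control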
# MITF inh – inhibitors of human MITF; 650,000 compounds, 0.91% hits; O75030; inhibition, % at 2.6 µM; AID 1259374; AlphaScreen MITF homodimerization, bead proximity signal; in the data active = inhibition above about 50%;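 note: 0% = vehicle wells with protein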
# TEAD-YAP inh – TEAD-YAP interaction inhibition; HEK-TIYL cells, TEAD-Gal4/YAP UAS-luciferase luminescence; inhibition, % at 9.12 µM; 640,000 compounds, 1.4% hits; AID 1259422; in the data active = inhibition above about 32%;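 note: 0% = median of test compound wells and 100% = reference inhibitor wells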
# GPR151 conf act – confirmation of human GPR151 activators; shares compounds with GPR151 ag; activation, % at 11.2 µM; GPR151 PathHunter beta-arrestin cells, luminescence, 90 min; % of EA-reagent control over plate median; AID 1508609; 6,700 tested, under 10 active;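 active = mean percent activation across replicates above the confirmation screen cutoff of 4.91%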
# GPR119 ag – counter-screen for GPR151 activators: effect on human GPR119. 6,700 compounds, 0.3% hits. GPR119 PathHunter beta-arrestin cells, luminescence, 90 min; 0 = compound-well median, 100 = enzyme-acceptor control. AID 1508611. activation, % at 11.2 µM. shares compounds with GPR151 ag;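 active = mean percent activation in the counterscreen above 29.09%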;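 note: counterscreen on off-target GPR119 to flag nonselective hits from the GPR151 activator screen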
# Target sequence (Q8TDV5 whole entry, looked up): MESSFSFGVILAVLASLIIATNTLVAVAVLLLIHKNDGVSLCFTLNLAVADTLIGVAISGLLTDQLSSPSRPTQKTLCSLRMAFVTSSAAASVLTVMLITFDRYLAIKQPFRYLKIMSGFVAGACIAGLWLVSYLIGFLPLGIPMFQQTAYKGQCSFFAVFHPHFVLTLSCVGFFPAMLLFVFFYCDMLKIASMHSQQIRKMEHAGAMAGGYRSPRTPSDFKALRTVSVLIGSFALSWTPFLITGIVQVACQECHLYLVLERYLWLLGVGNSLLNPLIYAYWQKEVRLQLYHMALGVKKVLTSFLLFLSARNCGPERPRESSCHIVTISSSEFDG
# * = called active by the depositor; / = no result given.
SMILES,FBW7 activator,GPR151 ag,MITF inh,TEAD-YAP inh,GPR151 conf act,GPR119 ag
CC(C)c1ccc(/C=C/c2cc(=O)n3ccsc3n2)cc1,0,-1,-6,5,/,/
COc1ccc(S(=O)(=O)NCCOC23CC4CC(CC(C4)C2)C3)cc1C,0,5.3*,1,-12,0,4
COc1ccc(-c2cc3ccc(O)c(CN4CCOCC4)c3oc2=O)cc1,0,-1,8,-3,/,/
CNC(=S)N1CCC(C(=O)NC(c2cccc(OC)c2)c2ccccn2)CC1 (stereo unspecified),0,6.9*,14,-3,0,0
C=CCn1c(SCC(=O)Nc2sc3c(c2C(=O)OCC)CCCCC3)nc2sc(-c3ccccc3)cc2c1=O,0,6.3*,-4,-3,1,18
O=C(Cc1ccc(F)cc1)Nc1ccc(-n2ncc3ccc(-c4nn[nH]n4)cc32)cc1,-1,5.0*,3,-7,0,4
Cn1nc(-c2ccnc(Nc3ccc(N4CCOCC4)cc3)c2)cc1Nc1ccccc1,0,5.7*,-4,-5,0,-6
Cc1ccc(N2C(=O)CC(Sc3nc(-c4ccccc4)ccc3C#N)C2=O)cc1 (stereo unspecified),0,1,10,-19,/,/
CCOC(=O)C1=C(O)/C(=C/c2ccc(C(=O)OC)cc2)SC1=NC(=O)c1ccccc1,0,6.7*,4,0,0,-2
Cc1ccc2c(-c3oc4ccccc4c3NC(=O)c3ccco3)cc(=O)oc2c1,0,-2,-5,6,/,/
CCOC(=O)c1c(C)[nH]c(C(=O)CSc2nnc(NCc3ccccc3)s2)c1C,0,2,11,4,/,/
O=c1c(-c2ccccc2)[n+]([O-])c2ccccc2n1OCc1ccccc1[N+](=O)[O-],0,6.0*,12,8,2,6
O=C(COc1cccc2c1CCN(Cc1ccc(F)cc1)C2=O)NCc1ccco1,0,-2,11,8,/,/
CCCNc1ccnc(-c2ccc(N3CCOCC3)nc2)n1,0,-1,-1,-8,/,/
CCOC(=O)COc1ccc2ccccc2c1/C=N/n1c(C)nc2ccccc2c1=O,0,5.0*,7,-4,-1,-12
O=C(Cc1ccc(N2CCC(NCCn3ccnc3)CC2)cc1)NCCc1cccc(F)c1,0,6.0*,-8,-2,-1,-9
Cc1ccc(/C=C2\C(=N)N3N=C(N4CCOCC4)SC3=NC2=O)cc1,0,0,0,-7,/,/
CCCN=C(CC)C1=C(O)CC(C)(C)CC1=O,0,5.4*,-15,-3,-1,-3
c1ccc(CN2CCC(c3ccncc3)CC2)nc1,0,0,9,3,/,/
CCOC(=O)c1c(C)c(C(=O)NCCc2ccc(OC)c(OC)c2)c(C)n1C,0,0,0,1,/,/
CC1CCN(CCNS(=O)(=O)c2cccc3cccnc23)CC1,0,-2,-5,5,/,/
Nc1ncnc2nc(SCCO)[nH]c12,0,7.0*,-9,-7,-1,-5
CC1=C(C(=O)N2CCOCC2)C(c2ccc(O)cc2)NC(=S)N1 (stereo unspecified),1,8.8*,5,7,-1,-9
O=C(CSc1ncn[nH]1)c1ccc(O)cc1O,0,-4,-9,-1,/,/
CCOc1ccc(OCC(O)CNC2CCN(Cc3ccccc3)CC2)cc1 (stereo unspecified),0,1,-1,5,/,/
SMILES,FBW7 activator,GPR151 ag,MITF inh,TEAD-YAP inh,GPR151 conf act,GPR119 ag
O=C(C1CCCC1)N1CCC2(CC1)OCc1ccccc1O2,0,-1,-1,6,/,/
O=c1nc2s/c(=C/c3cccs3)c(=O)n2nc1Cc1ccc(F)cc1,-2,5.0*,8,12,0,-5
CCC(C)NC(=O)c1sc2nc(C)nc(N3CCC(C)CC3)c2c1C (stereo unspecified),0,6.9*,5,0,0,-1
Cc1ccc(NC(=O)NCC2CCCN2S(=O)(=O)c2ccc(C)cc2)cc1 (stereo unspecified),0,5.8*,0,-35,-1,-18
COCCNc1nc(-c2ccc[nH]2)cs1,0,2,23,3,/,/
O=C1N(C2Cc3ccccc3C2)C[C@@H]2C[C@@H](c3ccccc3F)N3CCC[C@@]123,0,15*,-1,3,0,-5
CCc1cc2ccccc2nc1SCC(=O)NNC(=O)C(C)C,0,0,5,10,/,/
N#C/C(=C\c1ccc(F)cc1)C(=O)N1CCOCC1,0,6.3*,-8,-34,1,6
COc1cc(OC)cc(-c2nnc(SCC(=O)c3cccc([N+](=O)[O-])c3)o2)c1,0,7.2*,11,-3,-1,-16
O=C(NCc1cccnc1)/C(=C/c1ccc(-c2cccc([N+](=O)[O-])c2)o1)S(=O)(=O)c1ccccc1,0,-1,7,14,/,/
Cc1c(C(=O)Nc2ccc(Oc3ccccc3)cc2)sc2ncn(CC(=O)Nc3ccc(C(C)C)cc3)c(=O)c12,0,0,8,1,/,/
COc1ccc(CNS(=O)(=O)c2ccc3[nH]c(=O)ccc3c2)cc1,0,6.6*,8,3,0,-6
O=C(NCCC1=CCCCC1)c1cccnc1SCc1ccccc1F,0,5.4*,2,-6,0,-4
CCOc1ccc(OCC)c(NC(=O)CN2CCN(C(C)=O)CC2)c1,0,6.8*,19,-1,-1,-6
CNC(=O)c1ccccc1Nc1cc(Nc2ccc(-c3cncnc3)cc2OC)ncc1C(F)(F)F,2,0,36,13,/,/
CCCn1c(C2CC2)nc2ccccc21,0,9.9*,-1,-2,0,2
CC1CN(C(=O)CCC(=O)N2CCN(c3ccccn3)CC2)c2ccccc2O1 (stereo unspecified),0,6.1*,-7,-2,0,0
CC(/C=N\NC(=O)Cc1cccn1C)=C\c1ccccc1,0,1,-4,-9,/,/
CCOC(=O)C1(CC2CCCCO2)CCN(C(=O)CSc2ncccn2)CC1 (stereo unspecified),0,4.9*,-3,4,0,5
Cc1ccccc1N(C)C(=O)Cc1c(C(=O)O)[nH]c2ccccc12,0,5.5*,38,9,0,-9
CCc1ccc2nc(N3CCC(C(=O)NCc4ccc(F)cc4)CC3)sc2c1,0,2,10,-14,/,/
O=C(c1ccc2c(c1)C(=O)N(c1ccccn1)C2=O)N1CCN(c2ccccc2Cl)CC1,1,-1,15,-7,/,/
O=C(COc1ccc(Cl)cc1Cl)Nc1cccc(NC(=O)c2ccco2)c1,0,11*,8,-23,0,2
CC1=NN(c2ccc(C)cc2)C(=O)/C1=C/c1ccc2c(c1)OCO2,0,5.3*,-4,-4,0,-1
C=CCNc1cc(-c2ccccc2)nc2ncnn12,0,0,-2,-3,/,/
CC(C)C[C@@H](NC(=O)OCC1c2ccccc2-c2ccccc21)C(=O)O,0,7.8*,-5,/,-1,-6
O=C(O)CCc1nc(-c2ccc(Cl)cc2Cl)no1,0,1,1,-4,/,/
